According to PubChem BioAssay AID1508600 (Functional Genomics Laboratory (NCATS/FGL), 2020):
Screen size: about 53,000 sequences; about 3,700 (7%) were called active. This is one part of a sample in which actives are shown more often than they occur. Values without a mark were called inactive.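 How the source made its calls: active means gene knockdowns whose robust z-score for IL-1 alpha signal is at least 2 or at most -2, so actives lie on both sides; inactive means the rest.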

assay: Components of the Cytosolic LPS Sensing Pathway: Gene Identification via Genome-wide siRNA Screen; settings: RAW264.7 macrophages, IL-1a HTRF, actives lie on both sides, screened at 100 nM (by protocol), cells primed 5 h with Pam3CSK4 first;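 further: robust z of the log signal after scaling to non-targeting control siRNA wells of the plate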
Procedure, shortened: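 Three distinct siRNAs per gene were tested singly at 100 nM in RAW264.7 macrophages. Following Pam3CSK4 priming and 24 hour LipidA transfection, IL-1a secretion was read by HTRF.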

Sequence | z-score
GGAAGGACUUAAAUGAUGCTT against Rnf187 | -1.18
GAUGUACGAGAGCUUAGCATT against Uqcc2 | -1.14
GCACUGCCAGAGGUUCUGUTT against U90926 | -0.107
GGGUUGAUUAAAGUUUAACTT against Gsx2 | 1.4
GGAAGUGGCGAGGUUCUAUTT against Folr1 | 0.782
GGAUCUGAGUGCUCUACUGTT against Kctd20 | 2.08 (active)
GGUACAGAACAUGUUCUAATT against Klf4 | 1.18
GGAAAUAGAUUUUCAGCUCTT against Dnase2b | 0.138
CCAUGUGUCAAACUACCGGTT against Rbmx2 | 7.02 (active)
GGAUUUUGAAUUAUGGGAUTT against Relch | -0.0955
CCAUCUAGUGCUGUAUUUCTT against Rnf215 | 0.67
GCUAAAGCUAAGAUUGAAGTT against Poli | -0.0266
CCAACUGUUGGUGAUGAUGTT against Cpsf6 | -2.05 (active)
GGCAUUGAGAUGCUGGAAATT against Trappc4 | 2.46 (active)
CCAUGAAGAACAAGAAAACTT against 1700010D01Rik | 0.239
GGAGAAGAUCACAAGAGGGTT against Slc35b1 | -0.736
CCAGUGAUUAUCUUUAAUGTT against Slc9c1 | -0.435
GGAAAAAGAGGAUGAGUGCTT against Gm4861 | 2.01 (active)
GGCUCUGUUUAUCCUGGAGTT against Pcdha7 | -0.0385
GGAGUGAAGAUCUGAUUGCTT against Aaas | -1.63
GGACUAGCAAGGCAAGUGATT against Dnase2b | 1.32
GGAAUGCUACAACUCAAAATT against Ptk2 | -0.861

Sequence | z-score
GCAAUUAUAACUUAGAAGGTT against Eml3 | 0.149
GCUCCUCACUUAUUGCCCATT against Zfp354b | -0.0805
GCUUGGUAGAGAUGUUAAATT against Ryr3 | -0.119
CGGAAGAACUACAAGUCGATT against Sipa1l3 | 2.09 (active)
GGCCUUGAGAGGCUAAUACTT against Spata20 | -1.27
GGGACCAGAACCACAAACATT against Ghsr | -1.62
GGAUCAAAGGAAGAAGGGCTT against Zbtb24 | -0.00585
GGAGAAAACCUAGAAAUUUTT against Galnt1 | 0.238
GGCCGUUUCACUACCAUUCTT against Ier2 | 0.259
GUACCCAAAAUGUUGAUGATT against Olfr979 | 0.794
GGCUUUGAAAGUUACUACUTT against Zfp609 | 1.22
GCACCUCUUGGACAAAAUUTT against Tsc1 | -1.59
GGCAUUUCGUGGAUCACCGTT against Mtg2 | -1.56
GCAGCUUGAGUUCUCGAAUTT against BC049715 | 0.971
GCUCUUGACACUAGAGAUUTT against Ap1s3 | 0.0373
GGCUACGCCCACAAAAGCUTT against H1f6 | -2.26 (active)
GCUGAUUGAGCAUCCGAUGTT against Ggt1 | 2.78 (active)
GGCCAAAGAGUUCAGCCUATT against Prrx2 | -0.29
GGUGUGAUUGAAGAAGCGGTT against Gpr37 | -0.463
GGAGACAAACUCAAAACUGTT against Lyplal1 | -1.12
GGAUAACCUAAUGUAGAUATT against Nphs2 | -0.0675
GGGAAGAAGAAAAAGAUGATT against Peak1 | -0.506

Sequence | z-score
GCAGGACUUACAUGAGAAUTT against Fam13c | 0.534
GGAAGAGGAGAGGAAGAAGTT against Dync1i1 | 1.91
GGAAAAUUCAGUUUAAUCCTT against Glt8d1 | 0.438
GGUAUGGAUCAAGGUUCUUTT against Gja6 | 3.21 (active)
GGGAAGUUGUCCUUGAAGATT against Cd36 | -0.037
GCGUAUAGGUGAUGUACAGTT against Smad3 | 2.28 (active)
GCCAUUUUAGAGCAGAUCCTT against Rundc3a | -2.33 (active)
GGCCAUCAGAGCUACACUUTT against Gpa33 | 0.806
CGGGACACUUGAAUUGGCUTT against Frmd4a | -2.25 (active)
GCGACAGAGGAAGCUUGUUTT against Mak16 | 0.634
GGGAUGUGAAAUGCACCUUTT against Rftn1 | -1.03
GGUUCUGGCUGGAAUCUACTT against Gnl1 | -0.987
GAAAAAUCAUGAAGCCAUATT against Olfr203 | -0.0109
GGUUGUCAAGAAAUUACCCTT against Marchf10 | 2.14 (active)
GAUCUGGUAUGUUUGUGACTT against Olfr1414 | -1.14
GGCAUACCGGAAACUUGCCTT against Dnajb13 | -0.266
CGACUGGGUCUUAUGUUUATT against Tas2r121 | -0.105
GCUUCCUUCUUCUUGUCCATT against Vmn1r42 | -0.475
GCCUUAUUACUGACCUUUUTT against Smarcd2 | 1.77
GGCGAAGGGCAAGAAUAAATT against Hes1 | 2.16 (active)
CCAUAAAUCAUGAACUGGUTT against Sesn3 | -1.41
CGAUUGCUAAGGUGUUUGATT against Sfmbt1 | -0.45

Sequence | z-score
GGAAAUUCUGGCAUAAAUUTT against Cd86 | -0.732
GGCACUUCACAGACUUAGUTT against Selp | -0.682
CCAAGAUUCGGUUUUGCUUTT against Trerf1 | -0.33
GCUCUGUGGACUUCUUGGATT against Znrf4 | -0.687
GCCAAGGUUAUCAUGAAUGTT against F13a1 | -0.141
GGUUAUCAUACUUUUUGUGTT against Phf10 | -0.582
GCAUUUGUACAUUGUGACUTT against Ces5a | -2.28 (active)
GCCACAACAAACCUACGACTT against Xpc | -1.32
GCCCUGUAUUUUGAAUUACTT against Bmpr1b | 0.0161
CCACACUUCCCUUAUUUAATT against Arpc5 | 1.35
GGAUGCUGACAAAAAUAUCTT against Iars | 0.447
CCUGAUUGUCACUCCUUUUTT against Pde4b | 0.753
GCUUACUAAGGUGAUAAUGTT against Il17d | 0.0918
CCAUGGUCUAGCACAGUGGTT against Cpn2 | -0.079
CCUCGUUCCUUUGAAAUCATT against Gfi1 | 0.255
GCUUGUCUCACACAGCUCUTT against Olfr401 | -3.11 (active)
CCCUAGAUGGCCGAAAUAUTT against Dazap1 | -1.47
GCCCAGAGAAUGACCUAUATT against 9130019O22Rik | 0.54
GGAGAAAGACCAUUACUGUTT against Ly6e | 1.63
GGAAUGACUUUUGAGACAGTT against Cyp1a1 | -0.732
GGCUAAUCACCAAUUUCUUTT against Derl2 | -1.19
GGUAAUGAUACCUUGAAUGTT against H60a | 2.11 (active)

Sequence | z-score
GGGCAAGUAUGGCUAUGUGTT against Pram1 | -0.178
GGAAAAGGCAAUCGUUUCUTT against Mtg2 | 0.278
CGCCAAUUCAUCGUUGACUTT against Ccl3 | 0.773
GGCUUUGAACAGGAAAGACTT against Ube2z | -0.417
GCACGACUACUUCUCAAAUTT against Prpf6 | 0.376
GAGUUCGAUGUUCAGGAGCTT against Ndrg1 | -0.354
GACACCACAGUCAAAUCUGTT against Agr2 | -2.26 (active)
GGUCUCUUCAUGAUGGAUGTT against Akt1s1 | 0.731
GGUCGUGAUAUUAUUGGGUTT against Ddx47 | 2.91 (active)
GGAAAUGGCCUCCAUGAGATT against Krt14 | 0.734
GGCUCAGGACUUUGUCUACTT against Lhx4 | -1.19
GCUGAUGAACGAAUACAACTT against Kcnk5 | 1.25
GCGAAAACUUCGGAUCUAUTT against Smarcd2 | 1.29
GAGAAACCUGCCUCAUCUCTT against Spata3 | -0.0842
CGGUGGAAAUACCAGGAUGTT against Tshb | 0.406
GGGAAUCACCCUGAGAAAGTT against Ccndbp1 | -0.269
CCGAAAGGCUGGUACAUUCTT against Kin | -0.494
GGAACAGUCGUGGUAAAGUTT against Gnl2 | -0.767
GGGCAACGUAUUCACAUUATT against Manbal | 2.86 (active)
